# TDP1 inh – TDP1 (human) enzyme inhibition; recombinant TDP1, AlphaScreen DNA substrate cleavage; 0.28% of 350,000 active; Potency, µM (series often up to 130 µM), most hits filed as inhibitors; further: nearly all actives have a fitted effect of over 40% in size
# Target sequence (Q9NUW8 whole entry, looked up): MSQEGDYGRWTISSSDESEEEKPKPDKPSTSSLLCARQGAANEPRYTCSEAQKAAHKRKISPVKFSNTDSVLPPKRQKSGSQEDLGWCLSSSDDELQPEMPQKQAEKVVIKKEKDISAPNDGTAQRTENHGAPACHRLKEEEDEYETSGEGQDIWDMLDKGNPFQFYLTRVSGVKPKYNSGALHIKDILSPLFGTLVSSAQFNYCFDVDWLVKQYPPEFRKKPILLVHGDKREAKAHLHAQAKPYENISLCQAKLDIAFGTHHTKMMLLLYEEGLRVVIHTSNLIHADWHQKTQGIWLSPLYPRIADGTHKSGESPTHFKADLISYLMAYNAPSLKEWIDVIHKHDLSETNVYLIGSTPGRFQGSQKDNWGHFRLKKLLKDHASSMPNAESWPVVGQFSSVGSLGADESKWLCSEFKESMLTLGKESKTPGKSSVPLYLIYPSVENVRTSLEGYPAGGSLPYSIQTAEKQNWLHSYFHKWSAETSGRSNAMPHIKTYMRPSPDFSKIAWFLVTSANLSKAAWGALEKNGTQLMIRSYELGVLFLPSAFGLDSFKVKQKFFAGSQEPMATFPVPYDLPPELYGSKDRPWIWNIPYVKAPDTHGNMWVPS
#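 Recombinant E. coli-expressed Tdp1 (1 nM) preincubated with compound 15 min at RT, then 5'-biotin/3'-phosphotyrosine-FITC DNA substrate (15 nM) added for 5 min. AlphaScreen beads (10 ug/ml) added, 10 min RT; tyrosine-FITC cleavage read as signal loss.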
# IL-1B inflam inh – blocks inflammasome-driven IL-1 beta release. AID 743279. activity change, % at 57.5 µM. THP-1 LPS/ATP IL-1B secretion, AlphaLISA, 16 h; hits give low values. 4.7% of 360,000 active; in the data active means activity change below about -50%; inconclusive means mostly about -30% to -49%
#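 THP-1 cells pretreated 1 hr with compounds (up to 57.5 uM final), then stimulated with LPS (250 ng/mL final) plus ATP (1.25 mM final); secreted IL-1B measured by AlphaLISA after 16 hr, decreased signal indicating inhibition.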
# TDP1 cell noCPT – qHTS for Inhibitors of human tyrosyl-DNA phosphodiesterase 1 (TDP1): qHTS in cells in absence of CPT | AID 686978, 2013 | DT40 Tdp1-/- hTDP1 cells, no CPT, ATP luminescence, 48 h | 15% of 420,000 active | Potency, µM (titrated, usually from 46.2 µM), actives largely listed as inhibitors; further: nearly all actives have a fitted effect of over 55% in size
#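 Chicken DT40 Tdp1-/- cells stably complemented with human TDP1 were seeded at 400 cells/well with DMSO in place of 20 nM camptothecin. After compound pinning, cells grew at least 48 hr at 37 °C; viability read by CellTiter-Glo luminescence.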
# HepG2 tox – kills HepG2 cells in TGF-b inhibitor counter-screen | HepG2 CAGA-GFP viability, ATP luminescence, 18 h | 0.76% of 410,000 active | Potency, µM (doses to about 46.1 µM), actives largely listed as cytotoxic
#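 HepG2 CAGA-GFP cells (1000/well, DMEM with 1% FBS) received compound, then TGF-beta at 500 pg/mL final, and were incubated 18 hours at 37 degrees C. Viability was read by CellTiter-Glo luminescence. Media-only wells were set as complete cell-killing and DMSO as no toxicity.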
# DT40 TDP1 CPT – DT40-hTDP1 cell growth loss with CPT; chicken DT40 Tdp1-/-;hTDP1 cells + 20 nM CPT, ATP luminescence, 48 h; Potency, µM (highest dose often 46.2 µM), most hits filed as inhibitors; 12% of 420,000 active; AID 686979; further: nearly all actives have a fitted effect of over 55% in size
#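 Cell growth measured by CellTiter-Glo luminescence after a minimum 48 h, 37 C compound exposure with 20 nM CPT in Tdp1-knockout DT40 cells stably expressing hTDP1, seeded 400/well; qHTS titration format.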
# TGFb SMAD3 inh – TGF-b pathway inhibition. HepG2 CAGA-GFP TGF-b/SMAD3 reporter, GFP fluorescence, 18 h; TGF-beta stimulated, 500 pg/mL final. 1.2% of 410,000 active. AID 588855. Potency, µM (top dose mostly 46.1 µM), usual class: inhibitors; further: nearly all actives have a fitted effect of over 65% in size
#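 Per well, imaged GFP fluorescence of HEPG2 CAGA-GFP cells gives the signal; cells get compound, then TGF-beta (500 pg/mL final), 18 h at 37 degrees C; %Activity versus -TGF-beta and +DMSO controls.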
# Hits are given with their value; – = inactive; ? = inconclusive; · = no result shown; ! = not confirmed by another sample; [ ] = remark or other dose. This is a sample that favours compounds with a hit; in the whole collection about 19% have one here. Unless noted, the call rests on the fitted dose curve; in most records, active means well fitted curve in the direction sought with a large enough effect; inconclusive means small, poorly fitted or top-dose-only effect, or another doubt; inactive means no such curve, though single readings can be large; an effect the other way counts as inactive or inconclusive.
SMILES,TDP1 inh,IL-1B inflam inh,TDP1 cell noCPT,HepG2 tox,DT40 TDP1 CPT,TGFb SMAD3 inh
O=C(c1cc2nc(-c3cccs3)cc(C(F)(F)Cl)n2n1)N1CCCc2ccccc21,–,?,?,–,?,–
COCCNC(=O)/C(C#N)=C/c1c(N2CCN(C)CC2)nc2c(C)cccn2c1=O,·,–,–,–,–,–
Cc1csc(=O)n1CCC(=O)OCC(=O)Nc1ccc(Cl)cn1,–[0.505 µM],–,–,–,–,?
Oc1cccc(Nc2nc(O)c(/C=C3\C=Nc4ccccc43)s2)c1,–,–,?,–,?,?
Cn1c(-c2ccc(F)cc2)cnc1NCc1ccccc1F,·,–,23µM,–,–,–
NC(=O)c1ccc(-n2nnnc2SCC(=O)Nc2ccccc2-c2ccccc2)cc1,–,–,16µM,–,?,–
Cc1ccc(C)c(S(=O)(=O)N2CCN(C(=O)CCC(=O)NCc3ccc(Cl)cc3Cl)CC2)c1,·,?,?,–,?,?
CC(=O)Nc1ccc(CNc2nc(NC(C)C)nc3cc(-c4ccccc4)sc23)cc1,·,-113.7,4.11µM,–,3.66µM,?
O=C(Nc1cccc(Cl)c1)c1csc([C@H]2C[C@H](O)[C@@H](CO)O2)n1,·,–,?,–,18µM,–
O=c1cc(/C=C/c2ccc([N+](=O)[O-])cc2)c2ccccc2[nH]1,·,·,–,–,–,–
CCOc1ccc(-n2cc(-c3ccccc3)c3c(N4CCC(C)CC4)ncnc32)cc1,–,·,?,–,?,–
CC(C)OCCCn1c(=O)c2ccccc2n2c(-c3ccccc3)nnc12,–,·,?,–,?,–
CCCOc1ccc2[nH]c(C(=O)N/N=C/c3cc(OC)c(OC)c(OC)c3)cc2c1,–,–,16µM,–,?,–
COc1cc(CCC(=O)OCC(=O)Nc2cccc(S(=O)(=O)N(C)C)c2)cc(OC)c1OC,–,–,–,–,–,–
COc1ccc(NC(=O)CC2C(=O)N(c3ccc(OC)cc3)C(=O)N2CCC2=CCCCC2)cc1 (stereo not drawn),–,·,?,–,?,–
CCc1ccc(CNc2ncc(-c3cccc(OC)c3)n2C)cc1,–,·,4.1µM,–,4.1µM,·
COc1ccc(Nc2nc(C)nc3sc4c(c23)CCC4)cc1O,–,–,13µM,–,15µM,–
NS(=O)(=O)c1ccc(NC(=O)CSc2nc3ccccc3n2-c2ccccc2)cc1,–,–,?,–,?,–
Cc1cccc(-c2nnc(SCCC(=O)O)o2)c1,–,·,·,–,·,–
COc1ccc(O)c(CNc2ccccc2F)c1,–,–,?,–,–,–
CCN(CC)S(=O)(=O)c1ccc(N2CCOCC2)c(NC(=O)c2ccc(NC(C)=O)cc2)c1,–,?,–,–,–,–
CCOc1ccccc1NC(=O)c1cccc(NC(=O)CC(c2ccccc2)c2ccccc2)c1,–,–,26µM,–,23µM,–
CCCCN(C)CCCNC(=O)C1CCN(c2nc3ccc(CC)cc3s2)CC1,–,·,5.8µM,14.1µM,6.51µM,?
CCOc1cc(/C=C/C(=O)c2ccc3c(c2)OCCO3)ccc1OCC(=O)N(C)C,–,-104.0,23.1µM,–,–,–
COc1ccc(-c2nc3c(C(=O)NCCN(C)C)cccc3c3ccccc23)cc1,·,-100,4.1µM,18µM,1.3µM,–
SMILES,TDP1 inh,IL-1B inflam inh,TDP1 cell noCPT,HepG2 tox,DT40 TDP1 CPT,TGFb SMAD3 inh
COc1ccccc1NC(=O)N1CCN(c2ccnc3cc(Cl)ccc23)CC1,–,-75,16µM,–,?,–
Cc1ccccc1OCCN1C(=O)C(=O)c2cccc(C)c21,–,–,0.92µM,–,1.3µM,–
CCc1cccc(NC(=O)CN(C)S(=O)(=O)c2ccc3c(c2)n(C)c(=O)c(=O)n3C)c1,–,·,–,–,–,–
Cc1cc(C(=O)N/N=C/c2ccc(OC(=O)c3ccccc3Br)cc2)n[nH]1,–,–,?,–,?,–
O=C(Nc1cc(Cl)ccc1O)c1cc2nc(-c3ccc4c(c3)OCO4)cc(C(F)(F)F)n2n1,–,·,?,–,–,–
O=C(c1ccccc1F)N1CCC(N2CCCCCC2)CC1,–,–,–,–,–,–
Cc1ccc(NC(=O)COC(=O)CCc2ccc(S(=O)(=O)N3CCOCC3)cc2)cc1F,–,–,–,–,–,?
CCC(=O)N1CCc2cc(CNC(=O)Nc3cc(C)ccc3C)ccc21,–,·,–,–,–,–
COc1ccc(CNc2ncc(-c3ccccc3)n2C)c2ccccc12,·,–,?,–,?,?
O=C(NC(c1cccnc1)C(F)(F)F)c1cc(COc2ccc3c(c2)CCCC3)on1 (stereo not drawn),–,?,2.6µM,–,4.1µM,11µM
COc1cccc(/C=N/NC(=O)CSc2nnc(C)n2-c2ccccc2)c1O,–,–,?,–,?,–
CC(=O)c1c(C)oc2ccc(N(C(=O)Oc3ccccc3)S(=O)(=O)c3ccc(Br)cc3)cc12,·,·,–,–,–,–
NNc1nc(N)c2c(n1)-c1ccccc1CC21CCCC1,–,–,16.4µM,–,10.3µM,–
CN(C)c1ccnc(Oc2ccc(Cl)cc2)c1C#N,–,–,?,–,–,–
COc1ccc(-c2cc(C(=O)N3CCN(c4ccccc4)CC3)no2)cc1OC,–,–,?,–,–,–
Cc1cccc(C(C)n2nnc3ccccc32)c1O (stereo not drawn),–,–,?,–,23µM,–
CCOC(=O)c1csc(N/N=C2\CCCc3ccccc32)n1,·,–,16µM,–,?,?
C[C@@]12C=Cc3occc3[C@H]1CC[C@@]13C[C@@H](CC[C@H]12)[C@@](O)(CO)C3,–,·,·,·,·,·
C=CCNC(=S)NN=C1CCCCCCC1,–,–,25.9µM,–,16.4µM,?
COc1cc(NC(=O)c2cn(C3CCCC3)c(=O)c3c2c2ccccc2n3C)cc(OC)c1OC,–,·,18µM,–,?,–
CC1C(=O)N(Cc2cn(Cc3ccco3)nn2)CCS(=O)(=O)N1Cc1ccc(-c2ccc(Cl)c(Cl)c2)cc1 (stereo not drawn),·,-51.4,8.2µM,–,14.6µM,?
